Reference: PubChem BioAssay (Tox21)
Inconclusive results are not listed. Where a call stands in place of a potency, no number is given. Active and inactive are the calls of the source. The call rests on the fitted dose curve; in most records, active means well fitted activation curve with a large enough effect in the signal ratio in the repeat runs (not every such curve was filed as active); inconclusive means weak or mixed curves; inactive means flat fitted curve, though single readings scatter; the % refers to the signal ratio.

assay: p53 small molecule agonists, cell-based qHTS assay (AID 1963582); conditions: HCT-116 p53RE-bla reporter, beta-lactamase FRET ratio, 16 h; series mostly up to 66 µM
Source text: National Center for Advancing Translational Sciences [NCATS]
Division of Preclinical Innovation [DPI]
U.S. Environmental Protection Agency [EPA]
National Institutes of Environmental Health Sciences [NIEHS]
National Toxicology Program [NTP]
U.S. Food and Drug Administration [FDA]
p53, a tumor suppressor protein, is activated following cellular insult, including DNA damage and other cellular stresses. The activation of p53 regulates cell fate by inducing DNA repair, cell cycle arrest, apoptosis, or cellular senescence. The activation of p53, therefore, is a good indicator of DNA damage and other cellular stresses. […] The activation of the reporter gene under culture conditions can be detected by fluorescence intensity. This cell line was used to screen the Tox21 10K compound library in a 1536-well plate format and to identify agonists that activate the p53 signaling pathway.
Tox21 Assay Protocol Summary:
The p53RE-bla cells were dispensed at 4,000 cells/5 ul/well in 1536-well black wall/clear bottom plates using a Multidrop dispenser. After the assay plates were incubated at a 37 C/5% CO2 incubator for 5 hours, 23 nL of compounds dissolved in DMSO, positive controls or DMSO only was transferred to the assay plate by a pin tool. The plates were incubated at 37 C for 16 hours. After 1 uL of LiveBLAzerTM B/G FRET substrate was added using a Flying Reagent Dispenser, the plates were incubated at room temperature for 2 hours, and fluorescence intensity was measured by an Envision plate reader.

SMILES	Potency
O=C(c1ccccc1)C1(O)CCCCC1	inactive
C=C(C)C(=O)OCCCCCCCC(C)C	inactive
CCCCCCCCCOCC1CO1 (stereo not given)	inactive
OCC(CO)N[C@H]1C[C@](O)(CO)[C@@H](O)[C@H](O)[C@H]1O	inactive
CCOC(/C=C(\C)CCC=C(C)C)OCC	inactive
CCCCc1ccc(Cl)cc1	inactive
c1ccc(CNCc2ccccc2)cc1	inactive
CCC(N)(CO)CO	inactive
CCC(=O)OCc1ccc(OC)cc1	inactive
Cc1cccc(N(C)C(=S)Oc2ccc3ccccc3c2)c1	inactive
NC(=S)N/N=C/c1cccnc1	inactive
CCC(C)(O)CCC=C(C)C (stereo not given)	inactive
Clc1cccc(Cl)c1NC1=NCCN1	inactive
CC(C)S	inactive
COc1cccc(OC)c1O	inactive
CCCCCCCCCCCC[N+](C)(C)CCCS(=O)(=O)[O-]	inactive
Nc1ccccc1S(=O)(=O)O	inactive
O=C1OC(=O)c2ccc3c4c(ccc1c24)C(=O)OC3=O	inactive
CCCCCC/C=C/C(=O)OC	inactive
C[C@@H]1O[C@@H](OC[C@H]2O[C@@H](Oc3c(-c4ccc(O)c(O)c4)oc4cc(O)cc(O)c4c3=O)[C@H](O)[C@@H](O)[C@@H]2O)[C@H](O)[C@H](O)[C@H]1O	inactive

SMILES	Potency
NCCOCCN	inactive
CC(C)CCCCCCCCCCCCCCC(=O)O	inactive
N#CCN(CC#N)CCN(CC#N)CC#N	inactive
CCCCCCCCC1CCC(=O)O1 (stereo not given)	inactive
C=C(C)[C@@H]1CCC2=CCC[C@@H](C)[C@]2(C)C1	inactive
Cc1cccc(Cl)c1	inactive
O=S(=O)(O)c1cccc(S(=O)(=O)O)c1	inactive
CN(C)c1cc(NC(=O)CNC(C)(C)C)c(O)c2c1C[C@H]1C[C@H]3[C@H](N(C)C)C(=O)C(C(N)=O)=C(O)[C@@]3(O)C(=O)C1=C2O	inactive
CC/C=C\CCO	inactive
CC(N)CN (stereo not given)	inactive
COc1ccc(OC)c(C(O)CNC(=O)CN)c1 (stereo not given)	inactive
C=CCOC(=O)CCCCCCCC	inactive
CCCC=O	inactive
Cc1sccc1Br	inactive
CC(C)c1ccccc1O	inactive
O=C1CCC(=O)O1	inactive
CC(C)CC(O)CC(C)C	inactive
C=CCOCC(CO)(COCC=C)COCC=C	inactive
N#[N+]c1ccc2c(S(=O)(=O)[O-])cccc2c1O	inactive
C=CC(=O)OCCCCCCCC	inactive
